Assay outcomes from PubChem BioAssay.
Hits are enriched below; roughly 11% of the tested compounds scored in any of these assays.
HEK cytotox: HEK 293 cell cytotoxicity; HEK 293 viability, ATP luminescence (CellTiter-Glo), 48-72 h; Potency, µM (top dose mostly 115 µM), inactives show at the top dose activity change, negative = cytotoxicity, hits mostly inhibitors; 6.6% of 94,000 active; note: nearly all actives have a fitted effect of over 60% in size
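Luminescence from cellular ATP, measured with CellTiter-Glo, indicates HEK 293 viability. Cells plated at 250 cells/well are treated with compound for 48 or 72 hr at 37 degree Celsius before reagent addition.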
hNpr1 antagonist: human Npr1 receptor antagonism; HEK293 hNpr1 GloSensor cGMP, ANP-stimulated luminescence; 1.6% of 76,000 active; Potency, µM (titrated, usually from 46.3 µM), inactives show at the top dose activity change, negative = inhibition, actives largely listed as inhibitors; calls by dose curve; note: nearly all actives have a fitted effect of over 60% in size
Target sequence (P16066 whole entry, looked up): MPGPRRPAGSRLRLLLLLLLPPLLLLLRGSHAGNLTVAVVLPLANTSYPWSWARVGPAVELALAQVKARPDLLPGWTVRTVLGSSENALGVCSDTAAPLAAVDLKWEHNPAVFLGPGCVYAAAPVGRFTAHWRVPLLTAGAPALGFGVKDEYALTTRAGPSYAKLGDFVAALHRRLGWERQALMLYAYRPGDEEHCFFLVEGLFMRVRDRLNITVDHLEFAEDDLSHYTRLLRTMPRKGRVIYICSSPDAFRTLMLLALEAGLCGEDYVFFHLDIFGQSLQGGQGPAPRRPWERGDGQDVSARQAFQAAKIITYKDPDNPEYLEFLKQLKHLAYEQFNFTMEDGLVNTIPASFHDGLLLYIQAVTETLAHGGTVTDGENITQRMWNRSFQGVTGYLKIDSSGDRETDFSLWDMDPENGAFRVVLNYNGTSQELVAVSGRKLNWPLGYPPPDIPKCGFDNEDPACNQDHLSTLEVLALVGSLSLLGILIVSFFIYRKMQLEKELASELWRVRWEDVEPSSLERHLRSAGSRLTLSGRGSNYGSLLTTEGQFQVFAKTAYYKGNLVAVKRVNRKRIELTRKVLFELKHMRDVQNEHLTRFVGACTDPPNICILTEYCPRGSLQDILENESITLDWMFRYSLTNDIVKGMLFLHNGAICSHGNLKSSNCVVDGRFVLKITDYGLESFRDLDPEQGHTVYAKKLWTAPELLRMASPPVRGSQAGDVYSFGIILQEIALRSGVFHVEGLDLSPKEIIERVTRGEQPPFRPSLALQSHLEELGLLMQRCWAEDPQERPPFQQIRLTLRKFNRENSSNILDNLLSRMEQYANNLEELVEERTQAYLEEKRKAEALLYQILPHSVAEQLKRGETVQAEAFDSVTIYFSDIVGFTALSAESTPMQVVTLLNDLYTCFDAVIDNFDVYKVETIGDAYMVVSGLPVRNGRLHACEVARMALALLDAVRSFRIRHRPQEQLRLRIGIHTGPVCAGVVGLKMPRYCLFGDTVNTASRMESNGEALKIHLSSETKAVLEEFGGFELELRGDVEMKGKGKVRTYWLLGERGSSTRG
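Compound pre-incubated 30 min at room temperature on GloSensor-loaded HEK293 cells stably carrying hNpr1 and the pGS-40F cGMP biosensor. Stimulation uses hNppA at 0.1 nM final; luminescence is taken at baseline and 20 min post-agonist.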
Luciferase inh: blocks purified firefly luciferase enzyme activity; 2.5% of 76,000 active; P08659; AID 1347043; Potency, µM (doses to about 115 µM), usual class: inhibitors; purified P. pyralis luciferase, luminescence, biochemical; note: nearly all actives have a fitted effect of over 65% in size
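Inhibitors were tested against purified firefly luciferase in a biochemical, low-substrate format (both substrates at 10uM) and luminescence measured with a CCD imager.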
3T3 cytotox: kills NIH 3T3 cells. 4.3% of 94,000 active. NIH 3T3 viability, CellTiter-Glo ATP luminescence, 48-72 h. Potency, µM (titrated, usually from 96.7 µM), inactives show top-dose activity change, negative = cytotoxicity, most hits filed as inhibitors; note: nearly all actives have a fitted effect of over 55% in size
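Luminescent ATP readout (CellTiter-Glo, 10 min RT) after 48 or 72 hr compound exposure of NIH 3T3 cells seeded at 400 cells/well in 1536-well format; quantitative HTS.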
Active calls of the source: *; i = inactive; u = inconclusive; x = no result given; ! = repeats disagree; [ ] = remark or other dose. Unless noted, calls come from the whole dose curve; as a rule, active = well fitted curve in the direction sought with a large enough effect; inconclusive = small, poorly fitted or top-dose-only effect, or another doubt; inactive = no such curve, though single readings can be large; an effect the other way counts as inactive or inconclusive. % is set by controls: 0 for no effect and ±100 for the full control effect; potency is the fitted concentration of half-maximal effect.

SMILES	HEK cytotox	hNpr1 antagonist	Luciferase inh	3T3 cytotox
CC(C)n1ccnc1CN1CCC(CNC(=O)C(C)(C)C)CC1	-18%	6%	i	u
O=C1COc2ccc(-c3ccccc3)nc2CN1Cc1ccccc1F	u	-11%[70.6 µM]	i	u
CCCNC(=O)CN1C(=O)NC2(CCC(C(C)(C)C)CC2)C1=O (stereo not drawn)	5%	13%	i	-6%
COc1ccc(-c2cc(N3CCCC(NC(=O)c4ccc(N(C)C)cc4)C3)n[nH]2)cc1 (stereo not drawn)	45µM*	-24%	7.1µM*	u
COc1ccccc1Nc1ccnc(N2CCC(C(=O)NCc3cccc(C(F)(F)F)c3)CC2)n1	u	x	x	32µM*
COc1ccccc1CN1C[C@@H]2C(=O)N(Cc3ccc4c(c3)OCO4)C(=O)[C@@H]2C1	-4%	-1%	i	-17%
O=C(c1ccccn1)N1CCOc2c(O)cc(-c3cccc(Cl)c3)cc2C1	45µM*	-24%	i	-26%
CCc1cc(N2CCC(NCCc3cccc(Cl)c3)CC2)nc(C)n1	u	-3%	i	40µM*
CC(=O)N[C@@H]1CN(Cc2cc(=O)n3[nH]cnc3n2)C[C@H]1c1ccc(C)o1	-1%	1%	i	-5%
O=C(Cc1ccsc1)NCCc1noc(-c2ccccc2)n1	-5%	4%	i	-15%
Cc1ccc(CNC(=O)C2(c3ccc(NC(=O)C4CC4)cc3)CCCCC2)o1	45µM*	-10%	i	u
Cc1ccc([S+](=O)([O-])NC2CCN(Cc3cccc(-c4ccc(F)c(F)c4)c3)CC2)cc1	22µM*	x	x	16µM*
O=C(NCc1cccnc1)c1ccc(N2CC3CC(C2)[C@H]2CCCC(=O)N2C3)nc1 (stereo partly drawn)	10%	-3%	i	5µM*
O=C(O)Cn1ccc2cc(OCCc3cccc(-c4ccccc4F)c3)cnc21	u	4%[70.6 µM]	u	-17%[138 µM]
CC1(C)C(=O)NC(=O)N1CC(=O)N[C@H](Cc1ccccn1)C1CC(O)C1 (stereo partly drawn)	0%	2%	i	-4%
O=C(c1ccccc1OCC1CCCN(CCCc2ccccc2)C1)N1CCCC1 (stereo not drawn)	-25%	-2%	i	-27%
Cc1nn(-c2ccccc2)c2c1C(C(C)C)N(C1CCN(C(=O)c3ccccc3)CC1)C2=O (stereo not drawn)	45µM*	x	x	u
COC(=O)[C@@H]1Cc2c([nH]c3ccccc23)[C@H]2C[C@H](NCCNC(C)=O)C[C@@H](c3ccccc3)N21	89µM*	-1%	i	u
CCc1ccc(NC(=O)c2cc(-c3ccc[nH]3)n[nH]2)cc1	u	7%	3.2µM*	-17%
Cc1ccccc1C(=O)N1CCCC(N2C(=O)c3c(c(C)nn3-c3ccccc3)C2C2CC2)C1 (stereo not drawn)	u	x	x	-28%
CC1=C[C@@H](CNC(=O)c2cnccn2)[C@H](C(C)C)C[C@H]1Cc1nc2ccccc2n1C	u	u	i	u
COC(=O)[C@@H]1Cc2nc[nH]c2CN1C(C)C	u	2%[70.6 µM]	i	71µM*
COc1cccc(Nc2ncc3c(n2)C(C)(C(=O)NC2CCN(C)CC2)CC3)c1 (stereo not drawn)	89µM*	-1%[70.6 µM]	i	u
CN1CCCN(C(=O)C2CCC2)c2ccccc21	-12%	-6%	i	-20%
COc1ccc(-c2ccc3c(n2)CN(Cc2csc(C)n2)C(=O)CO3)cc1F	u	-11%[70.6 µM]	i	u
SMILES	HEK cytotox	hNpr1 antagonist	Luciferase inh	3T3 cytotox
Cc1ccc(S(=O)(=O)N2CCCN(C)c3ccccc32)cc1C	u	-8%	i	u
CC1(c2ccccc2)N(Cc2ncccn2)C(=O)OC12CCN(C(=O)c1ccc(Oc3ccccc3)cc1)CC2 (stereo not drawn)	40µM*	-5%	i	40µM*
CC(C)(C)c1cc(C[C@@H]2C[C@H](NCc3ccccn3)C2(C)C)no1	50µM*	u	i	50µM*
O=S(=O)(c1cc(F)cc(F)c1)N1CCCC(Cn2c(C3CC3)nc3cccnc32)C1 (stereo not drawn)	u	6%	i	40µM*
Cc1ccc(-n2cccc2CC(=O)NCc2ccc3c(c2)OCO3)cc1	u	-19%	i	u
O=C(c1ccccc1)N1CCN(CCn2nc3n(c2=O)CCCC3)CC1	-9%	x	x	-8%
CCn1nccc1C(=O)N1CC(Oc2ccc(-c3nc(C)no3)cc2)C1	u	u	i	u
O=C(NCc1ccccc1)C1CCN(c2cc(C(F)(F)F)ncn2)CC1	u	u	i	u
COc1ccccc1N1CCN(C(=O)Cn2c(C)cc3nc4n(c(=O)c32)CCCCC4)CC1	u	-2%	i	28µM*
CC(C)c1cc(NCc2cccnc2-n2cncn2)n2nccc2n1	-10%	0%	i	i
COc1ccc(Nc2ccnc(N3CCCC(C(=O)NC4CCCC4)C3)n2)cc1 (stereo not drawn)	u	x	x	40µM*
COc1ccccc1C(=O)N1CCCn2nc(C)c(-c3ccccc3Oc3ccccc3)c21	100µM*	-3%[70.6 µM]	i	u
Cn1ccc2c(C(=O)NCc3cccnc3)nc(-c3cccc(N4CCOCC4)c3)cc21	u	-21%[70.6 µM]	i	u
COc1cc(F)ccc1-c1cnc2n[nH]c(-c3ccccc3)c2n1	u	-16%[70.6 µM]	i	u
CC(=O)N1CCCN(C(=O)[C@@H]2Cc3cn(C)c4cccc(c34)[C@H](CC(C)C)N2)CC1	-2%[172 µM]	1%[70.6 µM]	i	1%[138 µM]
COc1ccc(OCC2(C)COc3ccc(C(=O)NCc4ccco4)cc3N2)cc1 (stereo not drawn)	u	u	i	u
OC[C@@H]1CN(Cc2ccc(F)cc2)C[C@H]1c1nc(-c2ccncc2)no1	u	14µM*	u	u
COc1ccc(C(=O)N2CC[C@@H]3COCCN(C)[C@@H]3C2)c(OC)c1	u	-11%	22µM*	1%
COc1cc2c(cc1OC)C(CNC(=O)c1ccco1)N(C(=O)Nc1cccc(F)c1)CC2 (stereo not drawn)	45µM*	1%	i	-19%
O=C(NCCc1ccccc1F)c1ccc2nnc(-c3cccnc3)n2c1	-29%	x	x	-19%
CC(=O)N1CCn2ncc(C(=O)NCc3ccc(Cl)nc3)c2C1	i	x	x	i
CC#CCn1cc2c3c(cccc31)[C@H](CC(C)C)N[C@H](C(=O)NCCN(C)C)C2	28µM*	-11%[70.6 µM]	i	40µM*
COc1cc(CN2CCN(c3cc(C)nc(N)n3)CC2CCO)cc(OC)c1 (stereo not drawn)	-27%	8%	i	-20%
COc1cc(=O)n2c(c1C(=O)Nc1ccc(Cl)cc1Cl)CCCC2	-28%	-3%	i	-23%
Cc1nn(-c2cccc(Br)c2)c(C)c1[C@@H]1C=C[C@@H](NS(C)(=O)=O)C1	u	u	56µM*	u
